In PubChem BioAssay AID1159580 (chemical genetic matrix, 2015):
Among all 5,500 compounds or so, about 2,000 (36%) were called active. Roughly 18% stayed inconclusive and do not appear here. Cut-off read from the data, not from the text of the source: active = normalized growth mostly below about 0.91 (no sharp cut-off); inconclusive = no clear call, values can overlap the other calls; inactive = mostly above about 0.92. Some of the results follow.

Experiment: chemical genetic growth profiling, strain panel (AID 1159580);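 note: tested at 20 µM; growth read once vehicle control cultures reached saturation at 30 °C; 1 = growth at the plate median or of vehicle wells; lower values mean less growth of the strain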
Conditions: S. cerevisiae deletion strains, growth OD

Measured: normalized growth

O=C1CC2(CCCC2)CC(=O)N1CCCCN1CCN(c2ncccn2)CC1
inactive: locus YAL021C, strain ccr4, hits give low values 0.985 | locus YAL026C, strain drs2, hits give low values 1.03 | locus YAL030W, strain snc1, hits give low values 0.998 | locus YAL040C, strain CLN3, hits give low values 0.987 | locus YBL061C, strain skt5, hits give low values 0.995 | locus YBR009C, strain hhf1, hits give low values 0.989 | locus YBR023C, strain chs3, hits give low values 0.996 | locus YBR171W, strain sec66, hits give low values 1.01 | locus YBR231C, strain swc5, hits give low values 0.993 | locus YBR279W, strain paf1, hits give low values 0.999 | locus YCL011C, strain gbp2, hits give low values 1 | locus YCL016C, strain dcc1, hits give low values 1 | locus YCL061C, strain MRC1, hits give low values 0.998 | locus YCL069W, strain vba3, hits give low values 1 | locus YCR088W, strain abp1, hits give low values 1.01 | locus YDL005C, strain med2, hits give low values 0.993 | locus YDL040C, strain nat1, hits give low values 0.996 | locus YDR001C, strain nth1, hits give low values 1.02 | locus YDR069C, strain doa4, hits give low values 0.978 | locus YDR137W, strain rgp1, hits give low values 0.984 | locus YDR159W, strain sac3, hits give low values 0.985 | locus YDR195W, strain ref2 0.974 | locus YDR297W, strain sur2, hits give low values 1 | locus YDR334W, strain swr1, hits give low values 1.01 | locus YDR335W, strain msn5, hits give low values 1 | locus YDR392W, strain spt3, hits give low values 0.801 | locus YEL003W, strain gim4, hits give low values 1.01 | locus YEL037C, strain rad23, hits give low values 1.01 | locus YEL061C, strain CIN8 (second series), hits give low values 1.01 | locus YER002W, strain NOP16, hits give low values 1.01 | locus YER015W, strain faa2, hits give low values 0.998 | locus YER016W, strain bim1, hits give low values 0.996 | locus YER111C, strain swi4, hits give low values 1 | locus YER155C, strain BEM2 (second series), hits give low values 1 | locus YFR010W, strain ubp6, hits give low values 1.02 | locus YGL167C, strain pmr1, hits give low values 0.991 | locus YGL173C, strain kem1, hits give low values 1 | locus YGL227W, strain vid30, hits give low values 1 | locus YGL240W, strain doc1, hits give low values 0.978 | locus YGL253W, strain hxk2, hits give low values 1.01 | locus YHR013C, strain ard1, hits give low values 0.929 | locus YHR027C, strain rpn1, hits give low values 1 | locus YHR030C, strain SLT2, hits give low values 1.06 | locus YHR079C, strain IRE1, hits give low values 1 | locus YHR142W, strain chs7, hits give low values 1.02 | locus YJL092W, strain hpr5, hits give low values 1.04 | locus YJL095W, strain BCK1 (second series), hits give low values 0.995 | locus YJL095W, strain BCK1, hits give low values 1 | locus YJL115W, strain asf1, hits give low values 0.998 | locus YJL129C, strain trk1, hits give low values 1.02 | locus YJL154C, strain vps35, hits give low values 1 | locus YJL164C, strain tpk1, hits give low values 0.986 | locus YJL166W, strain qcr8, hits give low values 0.987 | locus YJL187C, strain SWE1, hits give low values 0.996 | locus YJR066W, strain TOR1, hits give low values 0.959 | locus YJR075W, strain HOC1, hits give low values 0.978 | locus YKL160W, strain elf1, hits give low values 0.986 | locus YKR026C, strain gcn3, hits give low values 1.01 | locus YKR091W, strain srl3, hits give low values 0.995 | locus YLL001W, strain dnm1, hits give low values 0.983 | locus YLL026W, hits give low values 0.987 | locus YLL041C, strain sdh2, hits give low values 0.999 | locus YLR027C, strain aat2, hits give low values 0.999 | locus YLR113W, strain HOG1, hits give low values 1.04 | locus YLR221C, strain rsa3, hits give low values 0.995 | locus YLR258W, strain gsy2, hits give low values 0.977 | locus YLR262C, strain YPT6 (second series), hits give low values 0.958 | locus YLR320W, strain mms22, hits give low values 0.974 | locus YLR342W, strain FKS1, hits give low values 1 | locus YLR357W, strain rsc2, hits give low values 1.02 | locus YLR370C, strain arc18, hits give low values 1.01 | locus YLR384C, strain iki3, hits give low values 0.978 | locus YML120C, strain ndi1, hits give low values 1 | locus YMR058W, strain fet3, hits give low values 1 | locus YMR125W, strain sto1, hits give low values 0.998 | locus YMR129W, hits give low values 1.02 | locus YMR205C, strain PFK2, hits give low values 0.994 | locus YMR231W, strain pep5, hits give low values 0.992 | locus YNL071W, strain lat1, hits give low values 0.999 | locus YNL128W, strain TEP1, hits give low values 0.979 | locus YNL153C, strain GIM3, hits give low values 0.996 | locus YNL175C, strain NOP13, hits give low values 1.01 | locus YNL183C, strain NPR1, hits give low values 0.96 | locus YNL197C, strain WHI3, hits give low values 0.96 | locus YNL209W, strain ssb2, hits give low values 0.986 | locus YNL224C, strain SQS1, hits give low values 0.996 | locus YNL248C, strain rpa49, hits give low values 1 | locus YNL322C, strain KRE1 (second series), hits give low values 0.99 | locus YNR049C, strain mso1, hits give low values 1.01 | locus YOR001W, strain rrp6, hits give low values 0.988 | locus YOR070C, strain gyp1, hits give low values 0.999 | locus YOR080W, strain dia2, hits give low values 0.987 | locus YOR083W, strain WHI5 (second series), hits give low values 1.01 | locus YOR083W, strain WHI5, hits give low values 1.02 | locus YOR106W, strain vam3, hits give low values 0.997 | locus YOR231W, strain MKK1, hits give low values 1.01 | locus YOR265W, strain rbl2, hits give low values 1 | locus YOR270C, strain vph1, hits give low values 1.03 | locus YOR290C, strain snf2, hits give low values 0.934 | locus YPL051W, strain arl3, hits give low values 0.992 | locus YPL078C, strain atp4, hits give low values 1 | locus YPL106C, strain sse1, hits give low values 0.999 | locus YPL240C, strain hsp82, hits give low values 1.01 | locus YPL241C, strain CIN2, hits give low values 1 | locus YPL256C, strain CLN2, hits give low values 0.999
